Rows were chosen to be rich in hits. Some 3.5% of all compounds tested hit in one or more screens of this group.
GDH-TPI counter-1 – counter-screen for M. tuberculosis FBA inhibitors: GDH-TPI coupled enzymes | hit rate 1.2% among 360,000 | GDH-TPI coupled enzyme counterscreen, NADH absorbance | inhibition, % at 4.8 µM | AID 588335; in the data active means inhibition above about 30%
Rv3671c protease – Rv3671c (M. tuberculosis) protease inhibition. P9WHR9. inhibition, % at 5.96 µM. hit rate 0.048% among 320,000; in the data active means inhibition above about 38%;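 further: extracellular domain of Rv3671c used as enzyme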
FadD28 binding – M. tuberculosis FadD28 bisubstrate binding inhibition; AID 588549; inhibition, % at 12.5 µM; FadD28 bisubstrate probe binding, fluorescence polarization; hit rate 0.22% among 360,000; in the data active means inhibition above about 8.5%, passing the limit was not always enough
FBA Mtb inh – Mtb fructose-bisphosphate aldolase inhibition; P9WQA3; purified M. tuberculosis FBA, fluorescence read-out; inhibition, % at 1 µM; hit rate 2.3% among 360,000
Mtb UGM inh – Mtb UDP-galactopyranose mutase inhibition | AID 504406 | hit rate 0.06% among 320,000 | purified UGM, fluorescence polarization probe displacement | inhibition, % at 10 µM; in the data active means inhibition above about 10%, passing the limit was not always enough
Target sequence (P9WIQ1 whole entry, looked up): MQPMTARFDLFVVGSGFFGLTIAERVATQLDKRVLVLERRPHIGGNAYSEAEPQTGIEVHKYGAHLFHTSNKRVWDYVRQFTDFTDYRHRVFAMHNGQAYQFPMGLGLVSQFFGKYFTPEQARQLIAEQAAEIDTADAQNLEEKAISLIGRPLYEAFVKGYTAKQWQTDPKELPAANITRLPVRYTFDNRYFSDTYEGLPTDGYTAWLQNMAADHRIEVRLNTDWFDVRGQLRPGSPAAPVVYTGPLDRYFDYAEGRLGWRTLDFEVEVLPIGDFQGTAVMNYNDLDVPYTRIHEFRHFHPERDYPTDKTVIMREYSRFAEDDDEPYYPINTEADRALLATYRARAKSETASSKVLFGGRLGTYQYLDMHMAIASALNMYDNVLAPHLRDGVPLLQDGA
Mtb hypoxia rep – inhibitors of hypoxia-regulated fluorescent reporter in Mycobacterium tuberculosis; fluorescence inhibition, % (test concentration not listed); AID 1159583; hit rate 0.1% among 300,000; M. tuberculosis hypoxia-regulated fluorescent reporter, fluorescence; in the data active means fluorescence inhibition mostly above about 23%, no sharp cut-off; inactive means mostly below about 17%
Mtb FBA confirm – confirmation of M. tuberculosis fructose-bisphosphate aldolase inhibitors | shares compounds with FBA Mtb inh | purified M. tuberculosis FBA, fluorescence read-out | inhibition, % at 1 µM | hit rate 78% among 5,600 | AID 651616
GDH-TPI counter-2 – counter-screen for M. tuberculosis FBA inhibitors: GDH-TPI coupled enzyme inhibition | shares compounds with FBA Mtb inh | GDH-TPI coupled enzyme counterscreen, fluorescence | inhibition, % at 1 µM | hit rate 81% among 5,600; in the data active means inhibition above about 10%
Hits are given with their value; 0 = inactive; - = not tested or not shown; + = active, no number. Unless noted, no stated cut-off is given here; in the data, active means inhibition above about 27%; inactive means the rest.

SMILES	GDH-TPI counter-1	Rv3671c protease	FadD28 binding	FBA Mtb inh	Mtb UGM inh	Mtb hypoxia rep	Mtb FBA confirm	GDH-TPI counter-2
O=C(N/N=C\c1c(O)ccc2ccccc12)c1ccc(O)cc1	0	0	0	0	0	-	-	-
N=c1c(C(=O)NCCN2CCOCC2)cc2c(=O)n3ccccc3nc2n1CCCN1CCOCC1	0	0	0	88.4	0	-	155.7	117.2
COc1ccc2cc(C(=O)C3CCCN(Cc4cnc(C)s4)C3)ccc2c1 (centres undefined)	0	0	0	40.8	0	0	+	+
CN(C)c1ccc(C=C2C(=O)OC(C)(C(C)(C)C)OC2=O)cc1 (centres undefined)	0	0	0	0	0	0	-	-
CCOc1ccc2oc(C(=O)OCC(=O)N3CC(C)OC(C)C3)c(C)c2c1 (centres undefined)	0	0	0	45.8	0	0	+	+
COCCn1c(/C=C/c2ccccc2)nc2ccccc21	0	0	0	53	0	0	0	0
CCOc1ccc(S(=O)(=O)Nc2nc3ccccc3nc2-n2ccc(=NC(=O)c3cccs3)cc2)cc1	0	0	0	0	0	0	-	-
O=C(CSc1cccc2cccnc12)NN=Cc1ccc(O)cc1	-	-	-	-	-	0	-	-
COc1cccc2c(=O)c(C/C=C(/C)Cl)c(C)[nH]c12	0	0	0	39.4	0	0	49.8	41.6
Cc1cc2ncc(-c3cccs3)nc2cc1C	0	-	0	73.3	0	0	67.6	58.1
C=C(C)Cn1c2ccc(NC(=S)NCc3ccccc3F)cc2c(=O)n1C	0	-	0	36	-	-	148	106
CC(=O)C(=NNc1ccccc1)Sc1nnc(CCc2ccccc2)n1-c1ccccc1	-	-	-	-	-	0	-	-
Clc1ccc(CNc2cnccn2)cc1	0	0	0	71	0	0	125	92
O=C(Nc1c2ccccc2nc2ccccc12)C(Cl)(Cl)Cl	0	0	0	90.1	0	0	0	0
CN(C)/C=N/c1nc2nccc(-c3ccc(Cl)cc3)n2n1	0	0	0	72	0	-	0	0
COc1ccc(CC2CN3C(=NCC3C)N2CC(C)NC(=O)CCC2CCCCC2)cc1 (centres undefined)	-	-	-	-	-	0	-	-
CN1CCN(c2ccc(CNC(=O)C3(C)Cc4c(-c5ccc6c(c5)OCO6)ccnc4O3)cc2)CC1 (centres undefined)	0	-	0	32.6	-	-	121.2	102.5
Cc1cc2[nH]c(=O)c(=O)[nH]c2cc1S(=O)(=O)NC1CCC(C)CC1 (centres undefined)	0	0	0	29	0	0	191	188
COC(=O)C1=C(C)NC(=O)/C1=C\c1cc(C)n(-c2c(C)cccc2C)c1C	0	0	0	0	0	0	-	-
CN(CCNC(=O)c1c[nH]c2c1ccc1ccccc12)CCNC(=O)c1c[nH]c2c1ccc1ccccc12	0	-	0	29.5	-	-	193.4	173.0
C=C(C)C(=O)N1CC2(CC(c3cccc(NC(=O)C=CC)c3)=NO2)CC1C(N)=O (centres undefined)	-	-	-	-	-	0	-	-
CC(=O)Nc1cccc(C(C)=NNC(=O)c2cc(-c3ccncc3)nc3ccccc23)c1	-	-	-	-	-	0	-	-
CC(=O)N1CC2(NC(=O)c3ccccc3N2)c2ccccc21 (centres undefined)	0	0	0	80	0	0	+	188
CCC(=NNC(=O)CNc1ccc(Cl)cc1C)c1ccccc1	-	-	-	-	-	0	-	-
O=C(O)c1cc(NN=C/C=C/c2ccccc2[N+](=O)[O-])ccc1Cl	-	-	-	-	-	0	-	-
CCCCN(CC)C(=O)c1cc2cc3ccc(OC)cc3nc2o1	34	0	0	41	0	0	98	78
Cc1ccc(NC(=S)NN=Cc2ccc([N+](=O)[O-])s2)cc1	-	-	-	-	-	0	-	-
N#C/C(=C(/O)CCCl)c1ccccn1	0	0	0	59	0	0	87	55
O=C(Nc1ccc(NC(=O)c2ccccc2O)cc1)Nc1ccc(F)cc1F	0	0	0	34	0	0	53	51
Cc1ccc(S(=O)(=O)NC(C(=O)N2CCC(C(=O)NCC(=O)O)CC2)C(C)C)cc1 (centres undefined)	-	-	-	-	-	0	-	-
